Assay results published in PubChem BioAssay (Tox21).
Where “and” joins values, the source holds several entries; their conditions need not be identical. Equal entries are not always repeated. Records with an inconclusive call do not appear. Calls of active or inactive are those of the source. Unless noted, calls come from the whole dose curve; as a rule, active = well fitted curve in the direction sought with a large enough effect in the repeat runs; inconclusive = weak or mixed curves; inactive = no such curve, though single readings can be large; an effect the other way counts as inactive or inconclusive.

Experiments:
[1] = qHTS assay for small molecule agonists of the p53 signaling pathway (AID 651631; calls by dose curve; note: nearly all actives have a fitted effect of over 15% in size)
Summary of the method: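 HCT-116 cells carrying a stable p53 response element–beta-lactamase reporter were plated, rested 5 h at 37 °C, then exposed to compound in DMSO for 16 h at 37 °C; reporter activity was read as FRET substrate fluorescence after 2 h at room temperature.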

[2] = target: Estrogen receptor (Homo sapiens) (UniProt P03372); experiment: qHTS assay to identify small molecule antagonists of the estrogen receptor alpha (ER-alpha) signaling pathway (AID 743069; active = well fitted curve in the direction sought with a large enough effect in the signal ratio in the repeat runs, not every such curve was filed as active; the % refers to the signal ratio)
Sequence of Estrogen receptor (Homo sapiens) (P03372 whole entry, looked up): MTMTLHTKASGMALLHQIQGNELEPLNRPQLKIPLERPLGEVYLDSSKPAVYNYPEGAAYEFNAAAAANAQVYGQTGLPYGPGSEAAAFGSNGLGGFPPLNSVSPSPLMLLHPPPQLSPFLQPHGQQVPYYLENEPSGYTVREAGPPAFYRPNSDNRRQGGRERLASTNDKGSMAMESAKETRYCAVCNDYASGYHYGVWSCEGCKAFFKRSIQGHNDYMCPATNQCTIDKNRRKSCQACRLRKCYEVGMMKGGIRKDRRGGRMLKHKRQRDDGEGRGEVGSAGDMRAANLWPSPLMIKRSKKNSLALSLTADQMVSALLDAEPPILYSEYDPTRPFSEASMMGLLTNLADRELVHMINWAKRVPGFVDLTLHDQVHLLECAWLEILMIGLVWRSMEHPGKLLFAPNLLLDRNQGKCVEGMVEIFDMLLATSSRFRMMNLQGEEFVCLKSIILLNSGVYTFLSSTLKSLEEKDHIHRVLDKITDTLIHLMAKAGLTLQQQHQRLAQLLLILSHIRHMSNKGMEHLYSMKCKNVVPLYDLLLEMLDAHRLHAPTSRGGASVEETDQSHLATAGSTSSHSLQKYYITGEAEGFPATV
Summary of the method: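 Estradiol-stimulated ER-alpha-UAS-bla HEK293 cells, 18 hr compound exposure at 37C. LiveBLAzer B/G substrate, 2 hr RT, fluorescence read.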

[3] = target: Nuclear receptor subfamily 1 group I member 2 (Rattus norvegicus) (UniProt Q9R1A7); experiment: Rat pregnane X receptor (rPXR) activation by small molecules, qHTS assay (AID 1346983); details: rPXR luciferase reporter cells, One-Glo luminescence, 24 h; max activation: active compounds read high; note: nearly all actives have a fitted effect of over 20% in size
Sequence of Nuclear receptor subfamily 1 group I member 2 (Rattus norvegicus) (Q9R1A7 whole entry, looked up): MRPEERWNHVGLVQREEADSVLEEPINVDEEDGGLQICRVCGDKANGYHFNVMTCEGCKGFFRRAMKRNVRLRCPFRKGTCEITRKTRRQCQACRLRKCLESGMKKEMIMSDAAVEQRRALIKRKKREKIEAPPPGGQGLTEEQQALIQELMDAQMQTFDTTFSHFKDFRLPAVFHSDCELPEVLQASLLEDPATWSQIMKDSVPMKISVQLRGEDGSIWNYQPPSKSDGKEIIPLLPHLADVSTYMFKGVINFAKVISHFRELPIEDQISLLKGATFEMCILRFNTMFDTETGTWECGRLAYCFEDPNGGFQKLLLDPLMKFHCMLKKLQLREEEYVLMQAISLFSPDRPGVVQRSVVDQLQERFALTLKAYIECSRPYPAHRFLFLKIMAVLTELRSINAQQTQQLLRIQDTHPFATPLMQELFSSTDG
Summary of the method: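 Cell-based rPXR luciferase reporter assay, 2,000 cells per well, rested 5hr at 37 C before compound addition in DMSO, then 24 hr at 37 C. One-Glo reagent was added and luminescence read after 30 min at room temperature.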

[4] = target: Glucocorticoid receptor (Homo sapiens) (UniProt P04150); experiment: qHTS assay to identify small molecule antagonists of the glucocorticoid receptor (GR) signaling pathway (AID 720692; active = well fitted inhibition curve with a large enough effect in the signal ratio in the repeat runs, not every such curve was filed as active; the % refers to the signal ratio)
Sequence of Glucocorticoid receptor (Homo sapiens) (P04150 whole entry, looked up): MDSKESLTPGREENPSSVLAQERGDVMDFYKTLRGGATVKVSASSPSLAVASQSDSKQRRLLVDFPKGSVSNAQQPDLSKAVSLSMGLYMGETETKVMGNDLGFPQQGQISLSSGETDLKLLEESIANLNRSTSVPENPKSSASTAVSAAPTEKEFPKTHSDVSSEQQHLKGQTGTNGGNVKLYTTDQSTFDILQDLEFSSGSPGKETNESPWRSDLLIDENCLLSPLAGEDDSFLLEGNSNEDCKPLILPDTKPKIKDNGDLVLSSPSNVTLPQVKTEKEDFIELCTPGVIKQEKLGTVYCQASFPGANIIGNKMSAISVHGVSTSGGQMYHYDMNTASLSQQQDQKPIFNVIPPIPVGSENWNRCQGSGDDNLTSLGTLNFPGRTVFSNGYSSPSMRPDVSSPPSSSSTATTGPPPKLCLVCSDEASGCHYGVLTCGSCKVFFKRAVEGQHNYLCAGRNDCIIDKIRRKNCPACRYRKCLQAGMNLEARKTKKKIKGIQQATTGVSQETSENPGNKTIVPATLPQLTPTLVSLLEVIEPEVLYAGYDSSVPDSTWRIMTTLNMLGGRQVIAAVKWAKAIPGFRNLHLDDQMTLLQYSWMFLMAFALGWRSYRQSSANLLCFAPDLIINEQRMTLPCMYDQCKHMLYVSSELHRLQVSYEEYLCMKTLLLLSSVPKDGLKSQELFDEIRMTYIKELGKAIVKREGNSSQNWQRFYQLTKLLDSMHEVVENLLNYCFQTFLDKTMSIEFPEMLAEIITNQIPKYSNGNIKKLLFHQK
Summary of the method: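 Dexamethasone (5 nM final) stimulated a stably integrated GRE-beta-lactamase reporter in HeLa cells during 18 h co-incubation with compounds; signal was quantified as fluorescence intensity of B/G FRET substrate after 2 h.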

[5] = target: Androgen receptor (Homo sapiens) (UniProt P10275); experiment: qHTS assay to identify small molecule antagonists of the androgen receptor (AR) signaling pathway (AID 743035; active = well fitted inhibition curve with a large enough effect in the signal ratio in the repeat runs, not every such curve was filed as active; the % refers to the signal ratio)
Sequence of Androgen receptor (Homo sapiens) (P10275 whole entry, looked up): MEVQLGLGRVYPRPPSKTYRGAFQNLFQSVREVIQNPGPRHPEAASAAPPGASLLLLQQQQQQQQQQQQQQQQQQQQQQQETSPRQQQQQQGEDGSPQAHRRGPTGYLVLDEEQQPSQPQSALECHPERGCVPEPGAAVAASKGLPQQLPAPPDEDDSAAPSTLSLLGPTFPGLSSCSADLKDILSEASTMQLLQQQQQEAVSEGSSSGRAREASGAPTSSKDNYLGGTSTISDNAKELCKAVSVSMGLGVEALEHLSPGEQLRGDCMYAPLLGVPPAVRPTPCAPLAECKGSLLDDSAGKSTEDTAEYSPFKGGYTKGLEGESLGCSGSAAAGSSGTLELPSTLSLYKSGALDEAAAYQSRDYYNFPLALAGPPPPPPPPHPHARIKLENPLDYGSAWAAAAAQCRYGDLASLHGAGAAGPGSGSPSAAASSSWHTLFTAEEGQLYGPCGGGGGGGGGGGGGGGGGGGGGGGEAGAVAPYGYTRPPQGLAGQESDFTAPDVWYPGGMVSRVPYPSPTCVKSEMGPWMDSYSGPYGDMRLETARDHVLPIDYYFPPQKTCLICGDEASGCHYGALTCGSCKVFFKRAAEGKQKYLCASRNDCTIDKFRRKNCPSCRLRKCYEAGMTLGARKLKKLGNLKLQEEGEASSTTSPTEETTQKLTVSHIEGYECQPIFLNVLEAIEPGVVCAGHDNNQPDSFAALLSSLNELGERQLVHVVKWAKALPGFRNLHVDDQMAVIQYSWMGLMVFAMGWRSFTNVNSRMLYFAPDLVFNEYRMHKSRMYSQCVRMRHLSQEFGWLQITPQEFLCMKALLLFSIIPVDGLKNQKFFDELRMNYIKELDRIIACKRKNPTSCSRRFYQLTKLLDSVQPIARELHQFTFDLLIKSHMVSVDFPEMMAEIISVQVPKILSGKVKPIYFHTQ
Summary of the method: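 Using qHTS, AR-UAS-bla GripTite HEK293 cells received compound, then R1881, and were cultured 16 h at 37C/5% CO2 before a 2 h room-temperature LiveBLAzer B/G FRET substrate step and fluorescence measurement.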

[6] = target: Androgen receptor (Homo sapiens) (UniProt P10275); experiment: qHTS assay to identify small molecule agonists of the androgen receptor (AR) signaling pathway using the MDA cell line (AID 743040; note: nearly all actives have a fitted effect of over 20% in size)
Summary of the method: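 Luminescence from ONE-Glo, read after 30 min at room temperature, reflects MMTV-driven luciferase in MDA-kb2 cells (AR- and GR-responsive). Treatment lasted 16 h at 37C, 0% CO2.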

[7] = target: Androgen receptor (Homo sapiens) (UniProt P10275); experiment: qHTS assay to identify small molecule antagonists of the androgen receptor (AR) signaling pathway using the MDA cell line (AID 743042; note: nearly all actives have a fitted effect of over 55% in size; note: potency is the fitted concentration of half-maximal effect)
Summary of the method: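 MDA-kb2 cells (human breast carcinoma, stably carrying an MMTV-luciferase reporter responsive to AR and GR) were plated at 3,000 cells/well and preincubated 5 hr at 37C, then given compound plus R1881 agonist for 16 h. ONE-Glo luminescence was read.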

[8] = target: Androgen receptor (Homo sapiens) (UniProt P10275); experiment: qHTS assay to identify small molecule agonists of the androgen receptor (AR) signaling pathway (AID 743036; active = well fitted activation curve with a large enough effect in the signal ratio in the repeat runs, with a control signal flat, not every such curve was filed as active; the % refers to the signal ratio)
Summary of the method: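 HEK293 cells stably carrying a UAS-driven beta-lactamase reporter (GeneBLAzer AR-UAS-bla-GripTite) were plated at 2,000 cells/well, rested 4 h at 37C, then exposed to compounds in DMSO for 16 h. LiveBLAzer B/G FRET substrate was added for 2 h at room temperature; fluorescence read.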

[9] = qHTS RealTime-Glo MT Cell Viability Assay in HEK293 cells - 0 hour (AID 1224880); note: top concentration of the series differs between compounds; nearly all actives have a fitted effect of over 45% in size
Summary of the method: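 Tox21 screen in HEK293 using RealTime-Glo MT chemistry, with cells and reagent co-dispensed. Luminescence proportional to viable cell number was captured at intervals during 40 h compound exposure at 37 C.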

[10] = qHTS assay to identify small molecule antagonists of the progesterone receptor (PR) signaling pathway - cell viability counter screen (AID 1346798); note: series mostly up to about 92 µM; nearly all actives have a fitted effect of over 50% in size
Summary of the method: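 PR-UAS-bla HEK293T cells in medium with 2% charcoal-stripped FBS were treated with compounds plus R5020 for 16 hr at 37C. Cell viability was then read by CellTiter-Glo luminescence after 30 min at room temperature in the same wells.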

[11] = qHTS assay to identify small molecule antagonists of the estrogen receptor alpha (ER-alpha) signaling pathway using the BG1 cell line in the presence of 0.1 nM 17-beta-estradiol - cell viability counter screen (AID 1259241); note: nearly all actives have a fitted effect of over 40% in size
Summary of the method: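 VM7Luc4E2 cells (endogenous ER-alpha, 4×ERE-luciferase), hormone-starved 5 days in charcoal-stripped FBS, were treated with compounds plus 0.1 nM 17beta-estradiol for 22 hr at 37C; viability read in same wells as CellTiter-Fluor live-cell protease fluorescence.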

[12] = qHTS assay to identify small molecule antagonists of the androgen receptor (AR) signaling pathway using the MDA cell line in the presence of 0.5 nM R1881 - cell viability counter screen (AID 1259242); note: nearly all actives have a fitted effect of over 45% in size
Summary of the method: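 R1881 at 0.5 nM final stimulated MDA-kb2 cells during 16 hr compound treatment at 37C. Cytotoxicity read: CellTiter-Fluor fluorescence after 30 min.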

[13] = target: Estrogen receptor (Homo sapiens) (UniProt P03372); experiment: qHTS assay to identify small molecule antagonists of the estrogen receptor alpha (ER-alpha) signaling pathway using the BG1 cell line in the presence of 0.1 nM 17-beta-estradiol (AID 1259244); note: nearly all actives have a fitted effect of over 50% in size
Summary of the method: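 VM7Luc4E2; 4xERE-luciferase; 0.1 nM E2 final; 22 h co-incubation, 37C; ONE-Glo luminescence after 30 min at room temperature.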

[14] = target: Estrogen receptor (Homo sapiens) (UniProt P03372); experiment: qHTS assay to identify small molecule agonists of the estrogen receptor alpha (ER-alpha) signaling pathway in the presence of an antagonist (AID 1259383; calls by dose curve; note: top concentration of the series differs between compounds; nearly all actives have a fitted effect of over 15% in size)
Summary of the method: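 Using VM7Luc4E2 cells seeded 24hr before treatment, antagonist ICI-182,780 (10.0nM final) was added, followed by compounds at 15 concentrations. Plates incubated 22hr; ONE-Glo luminescence quantified reporter activity.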

[15] = target: Acetylcholinesterase (Homo sapiens) (UniProt P22303); experiment: Acetylcholinesterase (AChE) small molecule antagonists: colormetric cell-based qHTS assay (AID 1347395; calls by dose curve; note: nearly all actives have a fitted effect of over 30% in size)
Sequence of Acetylcholinesterase (Homo sapiens) (P22303 whole entry, looked up): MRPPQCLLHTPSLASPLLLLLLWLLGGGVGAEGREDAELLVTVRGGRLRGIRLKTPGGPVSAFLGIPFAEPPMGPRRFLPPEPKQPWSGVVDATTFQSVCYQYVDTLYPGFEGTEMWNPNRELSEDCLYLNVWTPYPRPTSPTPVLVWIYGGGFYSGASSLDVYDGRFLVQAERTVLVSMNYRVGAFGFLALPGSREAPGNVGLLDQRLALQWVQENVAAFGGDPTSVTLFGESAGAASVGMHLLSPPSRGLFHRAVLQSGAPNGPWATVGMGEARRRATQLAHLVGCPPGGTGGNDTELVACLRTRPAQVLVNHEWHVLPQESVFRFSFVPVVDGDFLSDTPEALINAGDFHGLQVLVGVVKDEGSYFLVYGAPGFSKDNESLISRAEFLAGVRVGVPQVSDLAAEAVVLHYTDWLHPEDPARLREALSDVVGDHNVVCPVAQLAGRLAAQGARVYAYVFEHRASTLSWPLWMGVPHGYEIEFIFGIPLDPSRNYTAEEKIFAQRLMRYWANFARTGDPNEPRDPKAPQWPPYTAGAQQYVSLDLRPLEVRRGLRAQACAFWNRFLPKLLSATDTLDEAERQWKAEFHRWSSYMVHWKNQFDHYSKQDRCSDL
Summary of the method: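 SH-SY5Y cells, plated overnight at 37 C, were exposed to compounds for 30 min at 37 C and 5% CO2. Acetylthiocholine plus DTNB was then added, and thiocholine from endogenous AChE was quantified colorimetrically after 90 min at 37 C.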

[16] = target: Acetylcholinesterase (Homo sapiens) (UniProt P22303); experiment: Acetylcholinesterase (AChE) small molecule antagonists: enzyme-based qHTS assay (AID 1347397; calls by dose curve; note: nearly all actives have a fitted effect of over 55% in size); details: Potency: AChE enzyme activity inhibition; outcome: AChE enzyme activity inhibition
Summary of the method: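 Human recombinant acetylcholinesterase; substrate acetylthiocholine; thiocholine quantified with DTNB (colorimetric). Compound preincubation 30 min RT; reaction 10 min RT.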

[17] = target: Acetylcholinesterase (Homo sapiens) (UniProt P22303); experiment: Acetylcholinesterase (AChE) small molecule antagonists: fluorescence cell-based qHTS assay (AID 1347398; calls by dose curve; note: nearly all actives have a fitted effect of over 50% in size); details: Potency: AChE activity; outcome: AChE activity
Summary of the method: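 Thiocholine generated from acetylthiocholine by SH-SY5Y cell AChE is detected with Thiolite Green (Ex/Em 490/520 nm) after 40 min at room temperature, following 30 min compound pretreatment at 37 C.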
% is set by controls: 0 for no effect and ±100 for the full control effect.

CCC(C)(S(=O)(=O)CC)S(=O)(=O)CC
inactive: Potency [1] | Potency [2] | max activation [3] -2.56%

CNC(C)C(O)c1ccc(O)cc1 (stereo not drawn)
inactive: Potency [2] | max activation [3] -2.76% and -1.51%

CC(=O)[C@H]1CC[C@H]2[C@@H]3CC[C@@H]4C[C@H](O)CC[C@]4(C)[C@H]3CC[C@]12C
inactive: Potency [1] | Potency [2] | max activation [3] 6.21%

[2H]C([2H])([2H])[C@H](N)Cc1ccccc1
inactive: Potency [1] | Potency [4] | Potency [5] | Potency [6] | Potency [7] | Potency [2] | max activation [3] -6.9%

Cc1ccccc1-n1c(CF)nc2ccc(N)cc2c1=O
inactive: Potency [1] | Potency [5] | Potency [8] | Potency [7] | max activation [3] -3.24%

CC(C)(C)c1ccc(O)cc1
inactive: outcome [9] | Potency [10]

CCC1(c2cnc[nH]2)Cc2ccccc2C1
inactive: Potency [2] | Potency [11] | Potency [12] | Potency [13] | outcome [14] | Potency [15] | Potency [16] | Potency [17]

O=C1CCCCC1CN1CCCCC1 (stereo not drawn)
inactive: Potency [1] | Potency [4] | Potency [5] | Potency [8] | Potency [7] | Potency [2] | max activation [3] -4.76%

CC(=O)Oc1ccc2c3c1O[C@H]1[C@@H](OC(C)=O)C=C[C@H]4[C@@H](C2)N(C)CC[C@@]341
inactive: Potency [1] | Potency [4] | Potency [2] | max activation [3] 0.899%

O=C(CCl)c1ccc(Oc2ccc(C(=O)CCl)cc2)cc1
inactive: Potency [2] | max activation [3] 7.38%

CC(N)Cc1ccc(O)cc1 (stereo not drawn)
inactive: Potency [1] | Potency [4] | Potency [2] | max activation [3] -0.925%

CCCCC[C@@H](O)C1C(=O)OC(C)[C@H](O)/C=C/C=C/C=C/C=C/C=C(\C)C(O)C(O)C(O)C[C@H](O)C[C@H](O)C[C@H](O)C[C@H](O)C[C@@H]1O (stereo partly drawn)
inactive: Potency [4] | Potency [2] | max activation [3] 0.909%

CC(C)C[C@H](CN)CC(=O)O
inactive: Potency [4] | Potency [2] | max activation [3] -2.72%

CC[N+](C)(CC)CCOC(=O)C(O)(c1ccccc1)c1ccccc1
inactive: Potency [1] | Potency [4] | Potency [2] | max activation [3] -2.16%

CCCCNCC(O)c1ccc(O)cc1 (stereo not drawn)
inactive: Potency [1] | max activation [3] -0.163%

CCC(=O)O[C@]1(c2ccccc2)CCN(C)C[C@H]1C
inactive: Potency [5] | Potency [8] | Potency [7] | Potency [2] | max activation [3] -0.104%

CCNCC(O)c1cccc(O)c1 (stereo not drawn)
inactive: Potency [1] | Potency [4] | Potency [2] | max activation [3] 1.03%

O=S(=O)(O)c1cc(O)ccc1O
inactive: Potency [4] | Potency [11] | Potency [12]

COc1ccc(OC)c([C@@H](O)[C@H](C)N)c1
inactive: Potency [4] | Potency [7] | Potency [2] | max activation [3] -3.61%

CCC(=O)O[C@@](Cc1ccccc1)(c1ccccc1)[C@@H](C)CN(C)C
inactive: Potency [1] | max activation [3] 0.731%

CC1(C)S[C@@H]2[C@H](N)C(=O)N2[C@H]1C(=O)O
inactive: Potency [1] | Potency [4] | Potency [5] | Potency [8] | Potency [6] | Potency [7] | Potency [2] | max activation [3] -2.48%

CC(=O)O[C@H]1C[C@H](O[C@H]2[C@@H](O)C[C@H](O[C@H]3[C@@H](O)C[C@H](OC4CC[C@@]5(C)[C@H](CC[C@@H]6[C@@H]5CC[C@]5(C)[C@@H](C7=CC(=O)OC7)CC[C@]65O)C4)O[C@@H]3C)O[C@@H]2C)O[C@H](C)[C@H]1O[C@@H]1O[C@H](CO)[C@@H](O)[C@H](O)[C@H]1O (stereo partly drawn)
inactive: max activation [3] -3.5%
active: Potency [7] 1680 nM

C[N+]1([O-])[C@@H]2CC(OC(=O)[C@H](CO)c3ccccc3)C[C@H]1[C@@H]1O[C@@H]12 (stereo partly drawn)
inactive: Potency [4] | Potency [5] | Potency [6] | Potency [7] | Potency [2] | max activation [3] 6.47% and -0.453%
